Data as given in PubChem BioAssay (NCATS).
Several values for one entry are separate records, joined by “and”; a condition that tells them apart may be missing. Equal entries are not always repeated. Results filed as inconclusive are left out. Activity calls are given as the source filed them. Calls come from the whole dose curve; as a rule, active = well fitted curve in the direction sought with a large enough effect; inconclusive = small, poorly fitted or top-dose-only effect, or another doubt; inactive = no such curve, though single readings can be large; an effect the other way counts as inactive or inconclusive.

Columns and labels:
[1] = target: Cellular tumor antigen p53 (Homo sapiens) (UniProt P04637); test: Primary qHTS for small molecule compounds that upregulate eGFP-tagged delta133p53alpha (in N-terminal) cells. (AID 2060322); settings: NCI-H358 eGFP-delta133p53alpha fluorescence, 24 h; activation: stronger effect = higher value;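 note: 0% = DMSO vehicle and 100% = reference activator; nearly all actives have a fitted effect of over 75% in size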
Procedure, shortened: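 NCI-H358 cells pre-induced 24 h with 10 ng/ml doxycycline to express N-terminal eGFP-delta133p53alpha, then dosed 24 h at 37C without doxycycline; fixed, Hoechst-stained, GFP intensity by laser scanning cytometry, normalized to DMSO (0%) and 57.5 uM 5-azacytidine (100%).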

[2] = target: Aldehyde dehydrogenase, mitochondrial (Homo sapiens) (UniProt P05091); test: qHTS for Inhibitors of the Aldehyde Dehydrogenase Family (ALDH2) Primary screen (AID 2061308); settings: ALDH2 enzyme inhibition qHTS, 1536-well; series mostly up to 56 µM;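 note: plate controls were vehicle for no effect and reference inhibitor for full effect; nearly all actives have a fitted effect of over 55% in size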
[3] = target: Retinaldehyde dehydrogenase 3 (Homo sapiens) (UniProt P47895); test: qHTS for Inhibitors of the Aldehyde Dehydrogenase Family (ALDH1A3) Validation screen (AID 2061312); settings: ALDH1A3 enzyme inhibition qHTS validation, fluorescence; series mostly up to 84.7 µM; note: % is set by controls: 0 for no effect and ±100 for the full control effect; nearly all actives have a fitted effect of over 45% in size
[4] = target: Retinaldehyde dehydrogenase 3 (Homo sapiens) (UniProt P47895); test: qHTS for Inhibitors of the Aldehyde Dehydrogenase Family (ALDH1A3) Primary screen (AID 2061315); settings: ALDH inhibition qHTS; series mostly up to 56 µM;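 note: plate controls were DMSO vehicle for no effect and reference inhibitor for full effect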
[5] = BET inhibitor-based combinations targeting novel dependencies in MECOM-rearranged (r) AML: MV-4-11 cell line (AID 2202233); settings: MV-4-11 AML viability, CellTiter-Glo luminescence, 48 h; series mostly up to 46 µM; note: nearly all actives have a fitted effect of over 45% in size; note: potency is the fitted concentration of half-maximal effect
Procedure, shortened: (§1)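 Seeding density was 500 cells/well, and drug exposure lasted 48 hr under standard culture conditions. Read-out used CellTiter-Glo reagent with a 15 min room-temperature incubation before luminescence measurement; AUC and Z-AUC summarize the normalized responses.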

[6] = BET inhibitor-based combinations targeting novel dependencies in MECOM-rearranged (r) AML: UCSD-AML1 cell line (AID 2202235); settings: UCSD-AML1 AML cells viability, CellTiter-Glo, 48 h; series mostly up to 46 µM; note: nearly all actives have a fitted effect of over 40% in size; note: potency is the fitted concentration of half-maximal effect
Procedure, shortened: as §1

[7] = BET inhibitor-based combinations targeting novel dependencies in MECOM-rearranged (r) AML: AML-191 cell line (AID 2202236; note: nearly all actives have a fitted effect of over 35% in size; note: potency is the fitted concentration of half-maximal effect); settings: AML-191 viability, CellTiter-Glo luminescence, 48 h; series mostly up to 46 µM
Procedure, shortened: (§2)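 Readout: CellTiter-Glo luminescence. Exposure: 48 h, 11 concentrations, 500 cells/well. Metric: AUC and within-line Z-AUC after DMSO/empty-well normalization.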

[8] = BET inhibitor-based combinations targeting novel dependencies in MECOM-rearranged (r) AML: AML-194 cell line (AID 2202237; note: nearly all actives have a fitted effect of over 40% in size; note: potency is the fitted concentration of half-maximal effect); settings: AML-194 (MECOM-r AML) viability, CellTiter-Glo, 48 h; series mostly up to 46 µM
Procedure, shortened: as §2

[9] = BET inhibitor-based combinations targeting novel dependencies in MECOM-rearranged (r) AML: OCI-AML3 cell line (AID 2202232); settings: CellTiter-Glo luminescence, 48 h; Potency: OCI-AML3 viability; series mostly up to 46 µM; note: potency is the fitted concentration of half-maximal effect; nearly all actives have a fitted effect of over 35% in size
Procedure, shortened: as §2

[10] = BET inhibitor-based combinations targeting novel dependencies in MECOM-rearranged (r) AML: HNT-34 cell line (AID 2202234); settings: HNT-34 AML viability, CellTiter-Glo luminescence, 48 h; series mostly up to 46 µM; note: potency is the fitted concentration of half-maximal effect; nearly all actives have a fitted effect of over 35% in size
Procedure, shortened: as §1

Chain of Cellular tumor antigen p53 (Homo sapiens) (P04637 whole entry, looked up): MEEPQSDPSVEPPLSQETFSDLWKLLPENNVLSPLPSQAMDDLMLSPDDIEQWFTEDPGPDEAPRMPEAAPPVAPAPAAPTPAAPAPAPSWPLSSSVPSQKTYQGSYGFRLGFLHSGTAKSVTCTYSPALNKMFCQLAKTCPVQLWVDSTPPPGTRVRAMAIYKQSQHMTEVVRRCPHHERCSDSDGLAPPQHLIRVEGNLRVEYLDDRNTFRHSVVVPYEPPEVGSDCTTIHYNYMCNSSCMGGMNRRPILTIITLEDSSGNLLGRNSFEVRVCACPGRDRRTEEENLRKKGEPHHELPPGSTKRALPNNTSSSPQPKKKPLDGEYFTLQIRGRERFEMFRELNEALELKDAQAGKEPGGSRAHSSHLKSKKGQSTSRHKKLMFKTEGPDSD

O=C(Nc1cccnc1)N1CCC(Cc2cccc(Oc3ccc(C(F)(F)F)cn3)c2)CC1
inactive: activation [1] -5.98% and -11% | Potency [2] | Potency [3] | Potency [4]
active: Potency [5] 5.9 µM | Potency [6] 26.3 µM | Potency [7] 20.9 µM

Cn1cc(-c2ccc3nnc(C(F)(F)c4ccc5ncccc5c4)n3n2)cn1
inactive: activation [1] -10% and 1.43% | Potency [2] | Potency [3] | Potency [4] | Potency [6] | Potency [8]

CC(C)n1cnc2c(NCCc3ccc(O)cc3)nc(-c3csc4ccccc34)nc21
inactive: activation [1] 28% and 17.7% | Potency [2] | Potency [3] | Potency [4]
active: Potency [9] 20.9 µM | Potency [7] 20.9 µM | Potency [8] 20.9 µM

O=C(Nc1cccc(Br)c1)c1cccc(S(=O)(=O)N2CCCCCC2)c1
inactive: activation [1] 41.1% and -27.9% | Potency [2] | Potency [3] | Potency [4] | Potency [6]
active: Potency [5] 16.6 µM

O=C(NCCCNc1nc(Nc2cccc(CN3CCOCC3)c2)ncc1C1CC1)C1CCC1
inactive: activation [1] -15.3% | Potency [2] | Potency [3] | Potency [4]
active: Potency [5] 0.417 µM | Potency [10] 16.6 µM

Cc1cc(N2CCOCC2)ccc1Nc1nc(NC2CCCCC2)c2[nH]cnc2n1
active: Potency [5] 1.32 µM | Potency [8] 4.17 µM
inactive: activation [1] 7.16% | Potency [2] | Potency [3] | Potency [4]

CCNC(=O)c1noc(-c2cc(C(C)C)c(O)cc2O)c1-c1ccc(CN2CCOCC2)cc1
active: Potency [6] 0.0166 µM
inactive: activation [1] -2.59% and -6.68% | Potency [2] | Potency [3] | Potency [4]

CN[C@@H](C)C(=O)N[C@H]1CN(C(=O)CC(C)C)CC[C@H]2CC[C@@H](C(=O)NC(c3ccccc3)c3ccccc3)N2C1=O
inactive: activation [1] 28.1% | Potency [2] | Potency [3] | Potency [4] | Potency [8]

C=C1[C@H](CO)[C@@H](O)C[C@@H]1n1cnc2c(=O)[nH]c(N)nc21
active: Potency [7] 18.6 µM
inactive: activation [1] -3.34% | Potency [2] | Potency [3] | Potency [4] | Potency [8]

COc1cc(OC)c2c(=O)[nH]c(-c3cc(C)c(OCCO)c(C)c3)nc2c1
inactive: activation [1] -0.477% | Potency [2] | Potency [3] | Potency [4]
active: Potency [9] 14.8 µM | Potency [5] 16.6 µM | Potency [7] 16.6 µM | Potency [8] 20.9 µM

CCC1=C(C)CN(C(=O)NCCc2ccc(S(=O)(=O)NC(=O)NC3CCC(C)CC3)cc2)C1=O (stereo not given)
inactive: activation [1] -11% and 10.7% and 1.91% | Potency [2] | Potency [3] | Potency [4] | Potency [5] | Potency [6] | Potency [7] | Potency [8]

O=C(Nc1cccnn1)N1CCC(=Cc2cccc(Oc3ccc(C(F)(F)F)cn3)c2)CC1
active: Potency [7] 18.6 µM | Potency [8] 18.6 µM
inactive: activation [1] -1.43% | Potency [2] | Potency [3] | Potency [4] | Potency [6]

COC1CCN(C(=O)c2cc(Cc3n[nH]c(=O)c4ccccc34)ccc2F)CC1
active: Potency [7] 18.6 µM
inactive: activation [1] 4.47% | Potency [2] | Potency [3] | Potency [4]

Cc1nc2c([nH]1)CCN(C(=O)c1ccc(NC(=O)c3ccccc3-c3ccccc3)cc1)c1ccccc1-2
active: Potency [9] 14.8 µM | Potency [5] 20.9 µM
inactive: activation [1] -5.73% and -5.25% | Potency [2] | Potency [3] | Potency [4] | Potency [6] | Potency [8]

FC(F)(F)c1ccc(CNc2ccc(Cc3c[nH]c4ncccc34)cn2)cc1
inactive: activation [1] 2.39% | Potency [2] | Potency [3] | Potency [4]
active: Potency [9] 20.9 µM | Potency [5] 0.525 µM | Potency [7] 13.2 µM | Potency [8] 16.6 µM

C[C@@H](NC(=O)c1ncnc(N)c1Cl)c1ncc(C(=O)Nc2cc(C(F)(F)F)c(Cl)cn2)s1
inactive: activation [1] 19.6% | Potency [2] | Potency [3] | Potency [4]
active: Potency [10] 2.35 µM | Potency [6] 8.33 µM

CCOC(=O)C1=C(C)NC2=C(C(=O)CC(C)(C)C2)C1c1ccc(-c2ccccc2)cc1 (stereo not given)
active: Potency [9] 13.2 µM
inactive: activation [1] 5.7% | Potency [2] | Potency [3] | Potency [4] | Potency [6] | Potency [7] | Potency [8]

NC(=O)[C@H]1CCCCc2c1[nH]c1ccc(Cl)cc21
inactive: activation [1] 15% | Potency [2] | Potency [4]
